# Laboratory results published in the supplement of paper PMC6555819.
# Test system: VDR:RXRa (NR concentration 270 nM, RXRa partner concentration 90 nM)
# Assay: PBM binding z-score (relative to random genomic background probes); higher = stronger binding; sequences stand for … in GC…GCGATTGACAGCGTAGAATGAAGG
# Procedure: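 Protein-binding microarray (Agilent 4x180K custom design, double-stranded 60-nt probes: 5' GC cap, 34-nt variable region, 24-nt constant primer region; full probe sequence given). Purified or IVT nuclear receptor:RXRα heterodimers (3:1 NR:RXRα, mostly 270:90 nM) or homodimers were incubated for 1 h in PBS with 2% milk and no ligand, then detected with Alexa488 antibodies. Fluorescence from o1-orientation probes (~5 replicates averaged) was converted to z-scores against 500 random hg19 background probes. Variable regions are seed direct-repeat (DR0–DR5) sites, all their single-nucleotide variants and half-site ablations.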
row,Sequence,PBM binding z-score
1,GATACAGGGTCAGCTAGAGGCCAGAGTTTGGAAA,3.36
2,TCTTGTACATCAGCAGGTTAAGAAAGCTGGCCAA,0.622
3,CCGACTAGGGCATAAGGTTACCATAAGCCAGCCC,0.257
4,GCGACCGGGGCAAAGCAGGTTACCATAAGGTTGG,0.7
5,AGTCAAAGTTCACTAGATAACGTAAGATTCAGCT,3.5
6,GGAACGAGGGCACTCGAGTTGATAGCATGGCGAT,2.64
7,CCTACTGCGCCACGAAAGGTCATTGATTCAGTGA,4.08
8,AGTCAAAGTTCACTAGGTAATGTAAGATTCAGCT,3.84
9,CAAACTAGGTCACGAAAGGTCAAAGACGAATGAC,6.91
10,CCTGGGAGGACAGAAGGTCAGAGCTGTCCGCTTT,1.04
11,CCTTACGGGTCACGAGGTTAGAGCACGACGAGCG,4.98
12,CGAACTAGGTCATTGACAGGACAGTTAATAGTAA,2.16
13,AGAATGAGGTTATACGTAGTTCAGGGAAGAAAGT,3.09
14,CCTAGTAGGTCAAGGTCACACACGCTATAGGTAC,5.04
15,GCTGCTAGGTCAACTGATGTTCAGCTAAAGCTCG,1.61
16,TCGAGTAGGTTACCAATGGGGCATTCCGCTTTCT,0.11
17,CCTATTAGTTGACCATTAGGGCAACCGAAGCTCG,0.563
18,CGTCCAAGGTCCGAGAGGTCAGTGAATGCCGAGT,3.27
19,GCGACTGGGGCATCAGCACGTTACCATAACTTAA,-0.365
20,ATTGAAAGGTCGTGAGGTGAGTATACAGAAAGGC,3.71

row,Sequence,PBM binding z-score
1,CGTCAAAGTTCAAGGTAACGTAACAGAAAGCAGC,3.78
2,GCTACTAGGTCAGGTTGGTCAGCTAACGGGTACG,0.914
3,TCGAGTAGGTTACCAATGGGGGATTCAGCTTTCT,0.83
4,CGTCCAAGGTCAGACAGGTCAGTGAATGCCGAGT,5.82
5,TTACCAAGGTGAATGTCGTTGATCCCTCTGTAGA,0.328
6,ATACGAAGGTGATCGTGAGGTCGTTGATACTAAC,3.09
7,CTACCAAGCTGAACAAGGTCGTTGATTACTATTC,1.51
8,ACTAGCAGGCCAAGGGTCACTAAAGATTAGTCCG,2.62
9,GCTGCTAGGTCAGGTTGGTCAGATAACGGGTACG,0.794
10,ACTAGCAGGCCAAGTTTGGGTCACTGAAACAAAG,0.731
11,TCTGATAGGTCAGTTGGTCAGCTAACGAGCTGCC,0.777
12,AATACAGGGTCATCGCAGGCCAGAGTACGCACAG,5.31
13,CGAACGAGGGCATCAGTTGATAGCAAATGCCGAT,0.559
14,CCTAGCAGGCCAAGCTGGGTCACTCAAGGCTTGA,0.17
15,TAGCCTAGGTCAGTTCGGGCCAGTATACGCTATA,0.785
16,ATCTCTAGGTAACAAGTCCAGTGAAAGAGAGGAC,0.103
17,GATACAGGGTCAAGGCCAGAGTCCGCGTATTGAT,4.32
18,CGGCCAAGGTCAGCAGGTCAGTGAAAGCGACGTG,3.8
19,CCTAGCAGGCCAATCTGGGTCACTCAAGGCTTGA,0.724
20,GCTTGTAGATAAAGGTTAAGAAAGACTAAGCTAA,0.626
